One molecule from the supplement of paper PMC4466140 can be followed below.

The first assay addresses CaNbp2. Description: SPOT peptide array binding signal intensity (averaged, normalized) (arbitrary units (background-subtracted, floor 0; scale differs between SH3 domains)); higher = stronger binding of the SH3 domain to the peptide. Put shortly:
(§1)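 Binding signal is given in arbitrary units that differ between domains and is the normalized, background-subtracted spot intensity averaged across replicates. Each GST-SH3 fusion from one of four yeast species was made in E. coli BL21(DE3), purified on glutathione Sepharose and incubated at 10 μg/ml overnight at 4°C on cellulose-bound synthetic 15-mer peptides in which cysteines were replaced by serines. Detection used anti-GST antibody, an HRP anti-mouse secondary and luminol, followed by imaging and Genespotter quantification.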
HAPPLPPTAPPPPSL: the “SPOT peptide array binding signal intensity” value is ≤ 0.

The next assay deals with CaRvs167. The assay is described as above. A digest of the protocol: as §1
HAPPLPPTAPPPPSL: the “SPOT peptide array binding signal intensity” value is ≤ 0.

The next assay addresses CaRvs167-3. Described as above. Put shortly:
as §1
For HAPPLPPTAPPPPSL, the “SPOT peptide array binding signal intensity” value is ≤ 0.

The target in a further assay is CaSho1. Described as above. A digest of the protocol: as §1
On to HAPPLPPTAPPPPSL, for which the “SPOT peptide array binding signal intensity” value is ≤ 0.

The next assay addresses CaSla1-D1-D2. The assay is described as above. A digest of the protocol:
as §1
On to HAPPLPPTAPPPPSL, for which the “SPOT peptide array binding signal intensity” value was ≤ 0.

Another assay has as its target CaSla1-D3. Described as above. A digest of the protocol: as §1
With HAPPLPPTAPPPPSL, the “SPOT peptide array binding signal intensity” value is ≤ 0.

For a further assay, the target named is ScAbp1. The assay is described as above. A digest of the protocol:
as §1
Turning to HAPPLPPTAPPPPSL, the “SPOT peptide array binding signal intensity” value was ≤ 0.

Another assay addresses ScBbc1. The assay is described as above. Put shortly:
as §1
For HAPPLPPTAPPPPSL, the “SPOT peptide array binding signal intensity” value is ≤ 0.

Another assay addresses ScBem1-D1. Described as above. A digest of the protocol:
as §1
In the case of HAPPLPPTAPPPPSL, the “SPOT peptide array binding signal intensity” value was ≤ 0.

The target in another assay is ScBzz1-D1. The description is as above. Put shortly: as §1
HAPPLPPTAPPPPSL: the “SPOT peptide array binding signal intensity” value was ≤ 0.

The next assay deals with ScBzz1-D2. Described as above. Put shortly: as §1
For HAPPLPPTAPPPPSL, the “SPOT peptide array binding signal intensity” value is ≤ 0.

For a further assay, the target named is ScCyk3. The description is as above. Put shortly: as §1
Regarding HAPPLPPTAPPPPSL, the “SPOT peptide array binding signal intensity” value was ≤ 0.

For the next assay, the target named is ScFus1. The assay is described as above. Put shortly: as §1
On to HAPPLPPTAPPPPSL, for which the “SPOT peptide array binding signal intensity” value was ≤ 0.

The target in a further assay is ScHof1. Described as above. A digest of the protocol:
as §1
As for HAPPLPPTAPPPPSL, the “SPOT peptide array binding signal intensity” value was determined as 40.5.

Another assay addresses ScHse1. Described as above. Put shortly: as §1
With HAPPLPPTAPPPPSL, the “SPOT peptide array binding signal intensity” value was ≤ 0.

The target of a further assay is ScLsb1. The description is as above. A digest of the protocol:
as §1
For HAPPLPPTAPPPPSL, the “SPOT peptide array binding signal intensity” value was ≤ 0.

The target in the next assay is ScLsb2. The assay is described as above. Put shortly:
as §1
Take HAPPLPPTAPPPPSL: the “SPOT peptide array binding signal intensity” value was ≤ 0.

The target in a further assay is ScLsb3. The description is as above. Put shortly:
as §1
Regarding HAPPLPPTAPPPPSL, the “SPOT peptide array binding signal intensity” value is ≤ 0.

For another assay, the target named is ScLsb4. Described as above. Put shortly:
as §1
For the molecule HAPPLPPTAPPPPSL, the “SPOT peptide array binding signal intensity” value is ≤ 0.

Another assay concerns the target ScMyo3. The description is as above. A digest of the protocol: as §1
For the molecule HAPPLPPTAPPPPSL, the “SPOT peptide array binding signal intensity” value was 1750.

A further assay has as its target ScMyo5. The description is as above. A digest of the protocol: as §1
Take HAPPLPPTAPPPPSL: the “SPOT peptide array binding signal intensity” value amounted to 2000.

In another assay the target is ScNbp2. Described as above. Put shortly: as §1
In the case of HAPPLPPTAPPPPSL, the “SPOT peptide array binding signal intensity” value is ≤ 0.
